In PubChem BioAssay one finds viability, differential viability (reversal) and inhibition data, which are given here for 12 compounds.

Test [1] is described as follows: reduced viability of SK-BR-3 breast cancer cells – cell-based, 24 h, human, pilot screen (AID 572;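 active means viability at or below 10% of carrier control in both of two separate runs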;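 further: compound exposure lasted between 18 and 24 h rather than exactly 24 h; 100% = carrier-treated control wells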). The following applies: SK-BR-3 viability, CellTiter-Glo luminescence, at 10 µM, stronger effect = lower value.
Test [2] can be described thus: HUVEC growth inhibition – cell-based, human, primary screen (AID 575;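 active means viability at or below 30% in both replicate assays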;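 further: 100% = median of untreated cell wells with 0.1% DMSO on each plate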). The following applies: HUVEC proliferation, CellTiter-Glo luminescence, 72 h; at 10 µM; stronger effect = lower value.
The nature of test [3]: H69AR cell proliferation blockers – human, duplicate replicates, primary screen (AID 580;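 active means viability at or under a set limit in both replicates, limit being median viability minus 3 SD, cut at about 48% in these data, passing the limit was not always enough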;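 further: 100% = mean luminescence of untreated wells and 0% = no signal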). The following applies: H69AR lung tumor cells viability, ATP luminescence, 72 h; at 10 µM; stronger effect = lower value.
Test [4] in a line: MRP1 drug-resistance reversers in H69AR cells – cell-based, doxorubicin co-treatment, pilot screen (AID 601;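 active means viability loss from added drug above about 55%, and viability with drug at most 40%, in both replicates, limit read from the data, passing the limit was not always enough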). The following applies: CellTiter-Glo, 72 h, at 10 µM; for differential viability (reversal): stronger effect = higher value. A general note: ATP-based viability assays read luminescence as a measure of living cells.
Test [5] is described as follows: yeast transport mutant growth inhibition pilot in 384-well plates, post-Golgi transport modulator project (AID 636; in the data active means inhibition above about 31%). The following applies: absorbance 615 nm, about 18 h, stronger effect = higher value.
A short description of test [6]: growth suppression of yeast trafficking mutant, preliminary HTS, modulators of trafficking downstream of Golgi apparatus project, 1536-format plate, OD 615 nm (AID 637). The following applies: yeast transport mutant growth, absorbance 615 nm, 18 h; stronger effect = higher value.
[7] abbreviates: H69AR cells + 2 uM doxorubicin, measured here: viability with 2 uM doxorubicin, stronger effect = lower value.
The mark [8] stands for this setting: H69AR cells, compound alone cytotoxicity.

The source made the active and inactive calls. Unless noted, no stated cut-off is given here; in the data, active means inhibition above about 30%; inactive means the rest.

In the case of `O=C(NC1CC1)C1CCC(=O)N1C1CCCC1` (stereo not drawn), the viability in test [1] was 93% (inactive); in test [2], 102% (inactive); in test [3], 105% (inactive); in test [4] (setting [7]), 88.4%; in test [4] (setting [8]), 105%. Further, the differential viability (reversal) in test [4] (H69AR cells + 2 uM doxorubicin) was 16.3% (inactive). Further, the inhibition in test [5] was -1.17% (inactive); in test [6] it was 0.33% (inactive).

As for `O=C(Cc1nc2ccccc2s1)c1ccc(O)cc1O`, the viability in test [1] is 100% (inactive); in test [2] it was 87.3% (inactive); in test [3], 90.8% (inactive); in test [4] (setting [7]), 86%; in test [4] (setting [8]), 90.8%. For the same compound, in test [4] (H69AR cells + 2 uM doxorubicin), the differential viability (reversal) was 4.72% (inactive). The results for the inhibition in test [5] and in test [6] were -4.53% (inactive) and -0.18% (inactive), respectively.

For the compound `Cc1cc(C)nc(N2CCC(C(=O)Nc3ccc(Oc4ccccc4)cc3)CC2)n1`, the viability in test [1] was 67% (inactive); in test [2], 105% (inactive); in test [3] it was 88.9% (inactive); in test [4] (setting [7]), 88.2%; in test [4] (setting [8]), 88.9%. In addition, in test [4] (H69AR cells + 2 uM doxorubicin), the differential viability (reversal) is 0.65% (inactive). The inhibition in test [5] is -8.36% (inactive); in test [6], 1.09% (inactive).

Turning to `N#CC1=C(N)OC2=C(C(=O)CCC2)C1CCc1ccccc1` (stereo not drawn), the viability was 98% (inactive) in test [1]; 91.9% (inactive) in test [2]; 103% (inactive) in test [3]; 89.3% in test [4] (setting [7]); 103% in test [4] (setting [8]). Also, the differential viability (reversal) in test [4] (H69AR cells + 2 uM doxorubicin) was 14.2% (inactive). The inhibition in test [5] was -6.08% (inactive); in test [6] it was 1.64% (inactive).

With `COc1ccc(-n2ncc3c(NCc4cccs4)ncnc32)cc1`, the viability is 120% (inactive) in test [1]; 90.5% (inactive) in test [2]; 73.3% (inactive) in test [3]; 55.8% in test [4] (setting [7]); 73.3% in test [4] (setting [8]). Further, the differential viability (reversal) in test [4] (H69AR cells + 2 uM doxorubicin) is 17.6% (inactive). The inhibition in test [5] was -6.71% (inactive); in test [6] it was -1.64% (inactive).

With `COc1ccccc1NC1=NC(c2ccc(Cl)cc2)N=C(N)N1` (stereo not drawn), the viability in test [1] is 91% (inactive); in test [2], 68.2% (inactive); in test [3], 10% (active); in test [4] (setting [7]) it was 40.5%; in test [4] (setting [8]) it was 10%. In addition, the differential viability (reversal) in test [4] (H69AR cells + 2 uM doxorubicin) is -30.4% (inactive). In addition, the inhibition is -5.27% (inactive) in test [5] and 0% (inactive) in test [6].

`CC1(C)Cc2c(C#N)c(SCCC#N)nc(N3CCOCC3)c2CS1`: the viability in test [1] was 83% (inactive); in test [2], 86.6% (inactive); in test [3], 84.2% (inactive). Also, the inhibition in test [5] is -3.42% (inactive); in test [6], -4.84% (inactive).

On to `NCc1ccc(S(N)(=O)=O)cc1`, for which the viability in test [1] was 124% (inactive); in test [2] it was 84.8% (inactive); in test [3], 102% (inactive); in test [4] (setting [7]), 92.1%; in test [4] (setting [8]), 102%. Also, the differential viability (reversal) in test [4] (H69AR cells + 2 uM doxorubicin) is 9.47% (inactive). For the same compound, the inhibition in test [5] was -1.43% (inactive); in test [6], 6.33% (inactive).

In the case of `CN(C)c1ccc(C=NCC2(O)CCOC(C)(C)C2)cc1` (stereo not drawn), the viability is 91% (inactive) in test [1]; 91.8% (inactive) in test [2]; 89.2% (inactive) in test [3]; 88.9% in test [4] (setting [7]); 89.2% in test [4] (setting [8]). Besides, the differential viability (reversal) in test [4] (H69AR cells + 2 uM doxorubicin) was 0.32% (inactive). The inhibition in test [5] is -7.67% (inactive); in test [6] it was 3.27% (inactive).

As for `CCN(CC)CCCNC1CCS(=O)(=O)C1` (stereo not drawn), the viability was 126% (inactive) in test [1]; 83% (inactive) in test [2]; 87.9% (inactive) in test [3]; 83.6% in test [4] (setting [7]); 87.9% in test [4] (setting [8]). Moreover, in test [4] (H69AR cells + 2 uM doxorubicin), the differential viability (reversal) is 4.3% (inactive). Moreover, the inhibition was -3.42% (inactive) in test [5] and -4.52% (inactive) in test [6].

Consider `COCCn1c(-c2ccco2)nc2nc3ccccc3nc21`, for which the viability is 99.5% (inactive) in test [1]; 99.1% (inactive) in test [2]; 77.3% (inactive) in test [3]; 79.6% in test [4] (setting [7]); 77.3% in test [4] (setting [8]). Besides, the differential viability (reversal) in test [4] (H69AR cells + 2 uM doxorubicin) was -2.21% (inactive). The figures for the inhibition in test [5] and in test [6] were -8.27% (inactive) and 3.28% (inactive), respectively.

As to `CCCCOc1ccc(C(=O)Nc2ccc(N3CCN(C(C)=O)CC3)cc2)cc1`, the viability in test [1] is 81% (inactive); in test [2], 88.8% (inactive); in test [3], 94.4% (inactive); in test [4] (setting [7]), 106%; in test [4] (setting [8]), 94.4%. For the same compound, the differential viability (reversal) in test [4] (H69AR cells + 2 uM doxorubicin) is -11.3% (inactive). Further, the inhibition in test [5] was -1.78% (inactive); in test [6] it was 0.91% (inactive).

In general, viability refers to a read-out of living cells in per cent, often relative to untreated cells. As usually defined, the inhibition is the drop in the measured response relative to a control, in per cent.
